One compound from PubChem BioAssay AID652020 (National Center for Advancing Translational Sciences (NCATS), 2013) can be followed below.

The target in this assay is Glutathione reductase, mitochondrial (Homo sapiens) (UniProt P00390). The assay can be described thus: qHTS Assay for Inhibitors of Mammalian Selenoprotein Thioredoxin Reductase 1 (TrxR1): Counterassay in Glutathione Reductase (GR). To be noted: purified GR, DTNB reduction absorbance 405 nm kinetic; series mostly up to 57.1 µM. The text has this:
The selenoprotein thioredoxin reductase (TrxR; EC 1.8.1.9) is a FAD containing homodimeric pyridine nucleotide-disulfide oxidoreductase with many cellular roles. Together with NADPH and its prime substrate thioredoxin (Trx), the enzyme forms the core of the Trx system. The mammalian Trx system exerts a wide spectrum of functions including redox regulation, antioxidant defense, regulation of transcription factors as well as support of cell growth and replication. Many of these functions involve the reduction of Trx, which may subsequently reduce a number of different substrates including ribonucleotide reductase, peroxiredoxins or NFkB. Mammalian TrxR itself also has a broad substrate specificity, reducing both protein and non-protein substrates, including low molecular weight compounds such as dehydroascorbate, lipoic acid, ubiquinone, and juglone. […]
Three microliters of reagents (100 microM NADPH and 60 nM hGR or 100 microM NADPH as no-enzyme control) was dispensed into 1,536-well black clear-bottomed plates (Buffer: 0.1 M potassium phosphate, pH 7.4/10 mM EDTA, 0.01 % Tween-20). […] The plate was transferred to a ViewLux high-throughput CCD imager (Perkin-Elmer, Wellesley, MA) where kinetic measurements (one read per 5 min for 6 reads, total time 25 min) of the TNB absorbance was acquired using a 405 excitation filter.
In general terms: qHTS replaces the single test concentration by a dilution series.

Each structure is given as a SMILES string. Some of the results follow. Inconclusive results are not listed. Activity calls are given as the source filed them. The call rests on the fitted dose curve; in most records, active means well fitted curve in the direction sought with a large enough effect; inconclusive means small, poorly fitted or top-dose-only effect, or another doubt; inactive means no such curve, though single readings can be large or run the other way.

Chain of Glutathione reductase, mitochondrial (Homo sapiens) (P00390 whole entry, looked up): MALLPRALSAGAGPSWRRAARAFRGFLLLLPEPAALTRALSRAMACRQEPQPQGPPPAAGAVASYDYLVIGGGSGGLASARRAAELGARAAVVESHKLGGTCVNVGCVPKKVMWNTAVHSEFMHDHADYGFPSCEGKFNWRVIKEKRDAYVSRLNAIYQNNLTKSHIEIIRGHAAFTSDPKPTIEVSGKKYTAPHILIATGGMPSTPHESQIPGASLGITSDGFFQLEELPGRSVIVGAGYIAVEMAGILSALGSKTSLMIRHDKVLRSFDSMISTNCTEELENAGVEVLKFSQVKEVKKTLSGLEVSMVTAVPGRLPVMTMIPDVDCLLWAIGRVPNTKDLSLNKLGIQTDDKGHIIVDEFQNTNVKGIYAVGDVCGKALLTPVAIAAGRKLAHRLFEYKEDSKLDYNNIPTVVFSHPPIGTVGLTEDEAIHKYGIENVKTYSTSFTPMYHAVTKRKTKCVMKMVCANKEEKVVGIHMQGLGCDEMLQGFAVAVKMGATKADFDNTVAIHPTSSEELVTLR

Take `COc1ccc(-c2nc(CS(=O)CC(=O)N3CCC4(CC3)OCCO4)c(C)o2)cc1` (stereo unspecified): the call was inactive.
